# Assay results reported in publication PMC7862700, “An all-to-all approach to the identification of sequence-specific readers for epigenetic DNA modifications on cytosine”.
# Columns and labels:
# Experiment in all cases: DAPPL (digital affinity profiling via proximity ligation, sequencing); 10 mM Tris-HCl pH 7.5, 50 mM NaCl, 1 mM DTT, 4% glycerol, room temperature, 30 min; GST-TFs on glutathione beads, 16-mer random dsDNA library, 0.1% formaldehyde crosslink after washing; high values mean tight binding
# HSF1 = HSF1 (Homo sapiens, UniProt Q00613 1-529); settings: protein: recombinant; tags: N-terminal GST; chain copies: 3; dsDNA, one strand shown
# How it was run: (§1)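 Sequencing on an Illumina NextSeq500 followed washing, crosslinking with 0.1% formaldehyde, proximity ligation (BsaI/T4 ligase, 1 h, 37 °C) and PCR amplification of pools that had been incubated for 30 min at room temperature with 200 nmole of a random double-stranded 16-mer DNA library in Tris/NaCl/DTT/glycerol buffer. Each pool held DNA-barcoded human transcription factors, expressed in yeast as GST fusions and captured on glutathione beads, plus a tag-only sample. Binding signal is a hexamer's read frequency for a factor divided by its frequency in the tag-only sample.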
# CRX = CRX (Homo sapiens, UniProt O43186 1-299); settings: protein: recombinant; tags: N-terminal GST; dsDNA, one strand shown
# How it was run: as §1
# ELK1 = molecular target: T1, ELK1 (Homo sapiens, UniProt P19419 1-428); settings: protein: recombinant; tags: N-terminal GST; dsDNA, one strand shown
# T1 sequence: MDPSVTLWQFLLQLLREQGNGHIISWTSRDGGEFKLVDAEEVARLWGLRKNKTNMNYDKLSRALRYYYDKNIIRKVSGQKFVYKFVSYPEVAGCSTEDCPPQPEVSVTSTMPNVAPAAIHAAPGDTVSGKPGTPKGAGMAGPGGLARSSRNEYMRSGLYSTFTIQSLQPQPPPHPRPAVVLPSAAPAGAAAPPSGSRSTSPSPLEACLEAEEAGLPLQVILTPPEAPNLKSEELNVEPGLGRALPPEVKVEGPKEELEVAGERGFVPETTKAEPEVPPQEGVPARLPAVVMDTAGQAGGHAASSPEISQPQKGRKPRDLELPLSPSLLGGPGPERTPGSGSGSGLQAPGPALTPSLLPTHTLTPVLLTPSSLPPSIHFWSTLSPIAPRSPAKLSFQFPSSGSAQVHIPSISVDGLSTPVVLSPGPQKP
# How it was run: as §1
# EHF = molecular target: T2, EHF (Homo sapiens, UniProt Q9NZC4 1-300); settings: protein: recombinant; tags: N-terminal GST; dsDNA, one strand shown
# T2 sequence: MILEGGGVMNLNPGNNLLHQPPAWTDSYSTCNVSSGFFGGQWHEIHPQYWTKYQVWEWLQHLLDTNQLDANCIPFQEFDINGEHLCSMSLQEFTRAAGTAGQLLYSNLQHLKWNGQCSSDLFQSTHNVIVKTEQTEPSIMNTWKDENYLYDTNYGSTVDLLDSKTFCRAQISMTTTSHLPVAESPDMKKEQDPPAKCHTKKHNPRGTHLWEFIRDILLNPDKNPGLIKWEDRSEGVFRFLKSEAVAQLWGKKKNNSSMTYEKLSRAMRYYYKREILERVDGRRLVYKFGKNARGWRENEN
# How it was run: as §1
# SPI1 = SPI1 (Homo sapiens, UniProt P17947 1-270); settings: protein: recombinant; tags: N-terminal GST; dsDNA, one strand shown
# How it was run: as §1
# ELK3 = molecular target: T3, ELK3 (Homo sapiens, UniProt P41970 1-407); settings: protein: recombinant; tags: N-terminal GST; dsDNA, one strand shown
# T3 sequence: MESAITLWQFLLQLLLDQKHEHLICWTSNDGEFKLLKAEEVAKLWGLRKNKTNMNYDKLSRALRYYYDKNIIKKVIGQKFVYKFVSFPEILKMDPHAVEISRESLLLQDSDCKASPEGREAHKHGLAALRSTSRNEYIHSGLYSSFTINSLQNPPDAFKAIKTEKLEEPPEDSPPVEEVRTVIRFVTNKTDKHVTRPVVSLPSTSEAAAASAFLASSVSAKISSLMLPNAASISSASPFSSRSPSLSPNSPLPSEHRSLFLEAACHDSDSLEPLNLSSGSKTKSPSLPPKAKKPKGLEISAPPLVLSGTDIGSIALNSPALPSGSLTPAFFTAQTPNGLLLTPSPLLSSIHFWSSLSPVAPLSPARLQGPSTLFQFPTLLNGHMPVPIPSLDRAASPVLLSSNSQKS
# How it was run: as §1
# ETV2 = molecular target: T4, ETV2 (Homo sapiens, UniProt O00321 1-342); settings: protein: recombinant; tags: N-terminal GST; dsDNA, one strand shown
# T4 sequence: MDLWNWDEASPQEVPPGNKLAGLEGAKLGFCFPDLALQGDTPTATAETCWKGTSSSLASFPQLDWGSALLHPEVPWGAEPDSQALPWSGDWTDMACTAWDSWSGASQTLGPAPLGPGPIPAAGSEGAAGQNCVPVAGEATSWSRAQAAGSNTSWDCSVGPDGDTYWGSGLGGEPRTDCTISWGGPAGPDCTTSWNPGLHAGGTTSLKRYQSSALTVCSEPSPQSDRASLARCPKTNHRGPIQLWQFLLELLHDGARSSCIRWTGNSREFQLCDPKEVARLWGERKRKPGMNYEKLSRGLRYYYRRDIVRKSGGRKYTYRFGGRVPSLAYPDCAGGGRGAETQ
# How it was run: as §1
# ELF3 = molecular target: T5, ELF3 (Homo sapiens, UniProt P78545 1-371); settings: protein: recombinant; tags: N-terminal GST; dsDNA, one strand shown
# T5 sequence: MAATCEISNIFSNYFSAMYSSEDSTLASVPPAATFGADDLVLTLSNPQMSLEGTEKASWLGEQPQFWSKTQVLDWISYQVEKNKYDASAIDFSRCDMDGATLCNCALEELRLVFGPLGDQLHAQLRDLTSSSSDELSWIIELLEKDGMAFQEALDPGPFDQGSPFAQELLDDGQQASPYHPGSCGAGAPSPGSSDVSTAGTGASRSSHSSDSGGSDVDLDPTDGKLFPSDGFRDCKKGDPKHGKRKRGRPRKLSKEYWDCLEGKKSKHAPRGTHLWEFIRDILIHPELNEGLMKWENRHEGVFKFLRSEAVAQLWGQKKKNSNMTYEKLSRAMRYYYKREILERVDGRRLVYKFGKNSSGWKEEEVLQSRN
# How it was run: as §1
# ERG = molecular target: T6, ERG (Homo sapiens, UniProt P11308 1-479); settings: protein: recombinant; tags: N-terminal GST; dsDNA, one strand shown
# T6 sequence: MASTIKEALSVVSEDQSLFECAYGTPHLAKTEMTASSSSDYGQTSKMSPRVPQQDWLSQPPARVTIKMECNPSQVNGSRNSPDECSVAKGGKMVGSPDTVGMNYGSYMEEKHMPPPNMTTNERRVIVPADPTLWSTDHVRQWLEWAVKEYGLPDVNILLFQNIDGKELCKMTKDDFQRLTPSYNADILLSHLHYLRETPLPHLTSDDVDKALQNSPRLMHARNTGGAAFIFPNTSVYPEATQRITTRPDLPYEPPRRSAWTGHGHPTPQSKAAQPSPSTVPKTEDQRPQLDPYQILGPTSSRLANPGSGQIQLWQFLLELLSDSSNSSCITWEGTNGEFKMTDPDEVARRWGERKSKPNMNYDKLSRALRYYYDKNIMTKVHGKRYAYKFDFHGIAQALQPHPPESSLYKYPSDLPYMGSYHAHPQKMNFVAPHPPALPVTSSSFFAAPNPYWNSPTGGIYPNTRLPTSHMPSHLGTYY
# How it was run: as §1
# FEV = molecular target: T7, FEV (Homo sapiens, UniProt Q99581 1-238); settings: protein: recombinant; tags: N-terminal GST; dsDNA, one strand shown
# T7 sequence: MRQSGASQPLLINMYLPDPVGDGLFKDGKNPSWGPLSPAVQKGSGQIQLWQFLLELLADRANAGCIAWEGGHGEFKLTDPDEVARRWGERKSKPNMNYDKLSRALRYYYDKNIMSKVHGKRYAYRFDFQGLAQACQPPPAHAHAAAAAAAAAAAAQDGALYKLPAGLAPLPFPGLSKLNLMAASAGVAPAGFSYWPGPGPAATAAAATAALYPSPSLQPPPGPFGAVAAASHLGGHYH
# How it was run: as §1
# SPDEF = molecular target: T8, SPDEF (Homo sapiens, UniProt O95238 1-335); settings: protein: recombinant; tags: N-terminal GST; dsDNA, one strand shown
# T8 sequence: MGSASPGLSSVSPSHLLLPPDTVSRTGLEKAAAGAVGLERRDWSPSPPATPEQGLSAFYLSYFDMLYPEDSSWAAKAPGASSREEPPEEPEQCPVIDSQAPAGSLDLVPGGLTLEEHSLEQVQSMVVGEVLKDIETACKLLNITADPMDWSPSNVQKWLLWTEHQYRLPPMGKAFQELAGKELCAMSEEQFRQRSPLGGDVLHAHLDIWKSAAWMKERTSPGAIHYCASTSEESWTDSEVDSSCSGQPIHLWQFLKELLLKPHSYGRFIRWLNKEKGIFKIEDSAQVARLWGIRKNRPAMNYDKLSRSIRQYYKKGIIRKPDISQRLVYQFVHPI
# How it was run: as §1
# ELF5 = molecular target: T9, ELF5 (Homo sapiens, UniProt Q9UKW6-2 1-255); settings: protein: recombinant; tags: N-terminal GST; dsDNA, one strand shown
# T9 sequence: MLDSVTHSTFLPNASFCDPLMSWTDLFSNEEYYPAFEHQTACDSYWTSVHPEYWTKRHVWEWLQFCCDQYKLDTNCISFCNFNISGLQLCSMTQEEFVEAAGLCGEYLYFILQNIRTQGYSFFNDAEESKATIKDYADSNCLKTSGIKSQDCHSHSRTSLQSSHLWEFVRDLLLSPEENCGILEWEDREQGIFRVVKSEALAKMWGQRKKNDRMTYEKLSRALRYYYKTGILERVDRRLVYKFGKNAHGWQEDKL
# How it was run: as §1
# ETV3 = molecular target: T10, ETV3 (Homo sapiens, UniProt P41162-2 1-143); settings: protein: recombinant; tags: N-terminal GST; dsDNA, one strand shown
# T10 sequence: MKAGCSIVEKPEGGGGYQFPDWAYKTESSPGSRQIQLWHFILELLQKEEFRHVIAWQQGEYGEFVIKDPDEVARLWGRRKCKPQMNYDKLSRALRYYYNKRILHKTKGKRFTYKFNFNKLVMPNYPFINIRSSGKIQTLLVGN
# How it was run: as §1
# Chain of CRX (O43186 whole entry): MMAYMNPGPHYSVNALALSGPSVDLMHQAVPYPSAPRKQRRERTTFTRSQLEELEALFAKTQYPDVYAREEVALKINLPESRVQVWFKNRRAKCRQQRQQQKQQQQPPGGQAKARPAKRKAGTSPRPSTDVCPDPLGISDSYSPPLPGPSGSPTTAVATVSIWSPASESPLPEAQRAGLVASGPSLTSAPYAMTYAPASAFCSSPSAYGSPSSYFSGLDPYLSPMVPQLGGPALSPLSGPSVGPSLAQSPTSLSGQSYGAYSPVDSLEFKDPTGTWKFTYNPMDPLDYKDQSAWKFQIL
# Chain of HSF1 (Q00613 whole entry, the tested form may be a part): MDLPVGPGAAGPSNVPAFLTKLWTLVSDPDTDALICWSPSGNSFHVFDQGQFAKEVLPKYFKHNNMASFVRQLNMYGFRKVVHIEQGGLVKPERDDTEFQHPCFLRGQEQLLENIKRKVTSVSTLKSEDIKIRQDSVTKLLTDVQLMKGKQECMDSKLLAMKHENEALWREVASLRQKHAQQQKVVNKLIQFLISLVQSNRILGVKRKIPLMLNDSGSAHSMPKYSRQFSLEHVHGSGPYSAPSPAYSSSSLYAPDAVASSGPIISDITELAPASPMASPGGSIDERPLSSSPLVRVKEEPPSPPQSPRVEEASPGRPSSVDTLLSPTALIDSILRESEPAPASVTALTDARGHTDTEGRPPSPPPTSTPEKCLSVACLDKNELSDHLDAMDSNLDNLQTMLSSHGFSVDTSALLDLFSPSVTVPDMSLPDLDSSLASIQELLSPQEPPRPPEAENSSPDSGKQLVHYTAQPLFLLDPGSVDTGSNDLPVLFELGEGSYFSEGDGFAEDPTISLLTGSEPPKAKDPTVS
sequence,measurement,setting,value
GGGATT,binding signal,HSF1,"1.75 fold enrichment (6-mer frequency, TF over GST control)"
same,binding signal,CRX,"2.71 fold enrichment (6-mer frequency, TF over GST control)"
AGAATG,binding signal,ELK1,"1.01 fold enrichment (6-mer frequency, TF over GST control)"
same,binding signal,EHF,"1.02 fold enrichment (6-mer frequency, TF over GST control)"
same,binding signal,SPI1,"1.01 fold enrichment (6-mer frequency, TF over GST control)"
same,binding signal,ELK3,"1.01 fold enrichment (6-mer frequency, TF over GST control)"
same,binding signal,HSF1,"2.08 fold enrichment (6-mer frequency, TF over GST control)"
same,binding signal,ETV2,"1.01 fold enrichment (6-mer frequency, TF over GST control)"
same,binding signal,ELF3,"1.05 fold enrichment (6-mer frequency, TF over GST control)"
same,binding signal,CRX,"1.09 fold enrichment (6-mer frequency, TF over GST control)"
AGATCA,binding signal,HSF1,"1.21 fold enrichment (6-mer frequency, TF over GST control)"
same,binding signal,ETV2,"1.03 fold enrichment (6-mer frequency, TF over GST control)"
same,binding signal,CRX,"1.31 fold enrichment (6-mer frequency, TF over GST control)"
CGGATT,binding signal,ERG,"1 fold enrichment (6-mer frequency, TF over GST control)"
same,binding signal,FEV,"1.44 fold enrichment (6-mer frequency, TF over GST control)"
same,binding signal,HSF1,"1.56 fold enrichment (6-mer frequency, TF over GST control)"
same,binding signal,ELF3,"1.01 fold enrichment (6-mer frequency, TF over GST control)"
same,binding signal,CRX,"2.48 fold enrichment (6-mer frequency, TF over GST control)"
same,binding signal,SPDEF,"1.42 fold enrichment (6-mer frequency, TF over GST control)"
same,binding signal,ELF5,"1.01 fold enrichment (6-mer frequency, TF over GST control)"
same,binding signal,ETV3,"1.04 fold enrichment (6-mer frequency, TF over GST control)"
TAAGAC,binding signal,HSF1,"1.22 fold enrichment (6-mer frequency, TF over GST control)"
same,binding signal,CRX,"1.72 fold enrichment (6-mer frequency, TF over GST control)"
GAGATT,binding signal,HSF1,"1.25 fold enrichment (6-mer frequency, TF over GST control)"
same,binding signal,CRX,"1.57 fold enrichment (6-mer frequency, TF over GST control)"
GATCTG,binding signal,HSF1,"1.07 fold enrichment (6-mer frequency, TF over GST control)"
same,binding signal,CRX,"1.09 fold enrichment (6-mer frequency, TF over GST control)"
GACTAA,binding signal,HSF1,"1.13 fold enrichment (6-mer frequency, TF over GST control)"
same,binding signal,CRX,"1.44 fold enrichment (6-mer frequency, TF over GST control)"
TTAGAG,binding signal,HSF1,"1.25 fold enrichment (6-mer frequency, TF over GST control)"
same,binding signal,ETV2,"1.01 fold enrichment (6-mer frequency, TF over GST control)"
same,binding signal,CRX,"1.77 fold enrichment (6-mer frequency, TF over GST control)"
